Results reported in ChEMBL document CHEMBL4513216, “Probing the Open Global Health Chemical Diversity Library for Multistage-Active Starting Points for Next-Generation Antimalarials” (ACS Infect Dis, 2020).
Hit rate of the full screen: of about 69,000 compounds, about 8,600 (12%) showed an effect of 50% or more. The sample holds strong results, similar compounds and a random draw of the others, so the mix is not that of the screen.

What follows are molecules tested on Plasmodium berghei (assay: Screen against P. berghei liver stage (PbLuc), transformed with Luciferase, at 10uM). Conditions: tested at 10 uM.
Type: functional, HepG2

Structure (SMILES) | INHIBITION [%]
Cc1nnc(SCCCNc2cc(C3CC3)ncn2)s1 | 58.8
Cc1nc(Cn2c3c(ccc2=O)CC(NC(C)C)CC3)cs1 (configuration not stated) | 13.6
CC(C)NC(=O)NCCCc1cccc(F)c1 | 12.2
FC(F)(F)CCc1ccnc(N2CCN(Cc3ccncc3)CC2)n1 | -0.178
CC(C)c1nn(C)c(N2CCOCC2)c1CNC(C)c1ccco1 (configuration not stated) | 4.52
CC(Cn1ccnc1)NC(=O)N1CCN(Cc2ccncc2)CC1 (configuration not stated) | 13.03
FC(F)CN1CCC(NCc2ccc(-n3cccn3)nc2)CC1 | 48.2
CCOc1cc(C)nc(N2CCN(C(C)c3nc(C)no3)CC2)n1 (configuration not stated) | 18.7
Cc1noc(C)c1Cc1nc(N(C)C)no1 | 19.9
c1ccc(CN2CCOC3(COCCN(c4ncccn4)C3)C2)nc1 (configuration not stated) | 20.1
CSCCCN1CCCC1c1noc(C(C)C)n1 (configuration not stated) | 1.18
C1CC(CN2C[C@@H]3CC[C@H]2CN(Cc2nnc(C4CC4)o2)C3)C1 | 27.5
c1cncc(-c2noc(CN3CCc4cncnc4C3)n2)c1 | 22.683
CN(C)S(=O)(=O)N1CCC(c2ccncc2)CC1 | -33.4
CC(C)CN1CCC2(CCN(Cc3nccs3)CC2)C1=O | 29
c1cnc(N2CCCn3c(nnc3Cn3cccn3)C2)nc1 | -7.24
Fc1cc(CNCCn2cccn2)ccc1-n1cncn1 | 50.8
CN1CCOC(C(=O)Nc2nnc(Cc3ccc(F)cc3)[nH]2)C1 (configuration not stated) | -2.71
COCc1nn(C(C)C)c2c1CCN(Cc1ccc(C)o1)C2 | 58.8
Cc1nn(C)cc1CN1CCCC1c1cccc(Nc2nccs2)n1 (configuration not stated) | 23.25
CC(=O)NCC1CCN(c2cc(C(C)C)nc3ccnn23)CC1 | 59.4
CC(C)c1ocnc1C(=O)Nc1cccc(Cn2ccccc2=O)c1 | 26.5
Cc1ccoc1C(=O)NCCS(=O)(=O)N1CCSCC1 | 4.52
CS(=O)(=O)CCC(=O)N(CCc1cccc(F)c1)C1CC1 | 40.7
Cc1cc(=O)[nH]c(SCC(=O)N(C)CC2Cc3ccccc3CN2C)n1 (configuration not stated) | 50.2
Cc1cnc2n1CCN(C)C21CCN(CC2CC2)CC1 | 12.1

Structure (SMILES) | INHIBITION [%]
COc1ccc(CN2C[C@@H]3CN(Cc4ccncc4)C[C@@H]3C2=O)cc1 | -2.35
COCC(=O)N1CCc2nc(NC(C)C)nc(NC(C)C)c2CC1 | 48.4
O=C(NCc1cc[nH]n1)N1CCN(c2ncccn2)CC1 | 33.3
CCc1noc(C2CCCCN2C(=O)c2ccoc2C)n1 (configuration not stated) | 22.1
COCCN1CCO[C@@H]2CN(Cc3sccc3C)C[C@@H]2C1 | 24.6
CC(C)N(C)Cc1cnc2n1CCN(CCc1ccccc1)C2 | 8.47
Cc1cnn(-c2ccc(C(=O)N3CCCC(n4ccnc4C)C3)cc2)c1 (configuration not stated) | 0.411
Cc1cc2nccc(C3CCCN(C(=O)c4cnccn4)C3)n2n1 (configuration not stated) | 33.2
Cn1ncc2ccc(C3CCCN(Cc4ccsc4)C3)nc21 (configuration not stated) | 33.45
O=C1COC2(CCN(c3ccccn3)CC2)CN1Cc1ccccn1 | 16.6
CN(CC(=O)N1CCCCC1Cn1cccn1)C1CC1 (configuration not stated) | -79.3
CCOc1ccc(C(=O)CCC(=O)N(C)Cc2nc(C)c[nH]2)cc1C | 63.4
CN(C)CCN1CC2(CCCN(c3ncc(Cl)cc3F)C2)CCC1=O (configuration not stated) | 37.7
CN(C)Cc1cc(=O)n2c(n1)CN(C(=O)c1ccc[nH]1)CCC2 | 32.1
Cc1ccccc1CNC(=O)Cn1ncc2c1c(C)nn2C | 21.7
NC(=O)C1CCCN(C(=O)c2ccn(-c3ccc(F)cc3)n2)C1 (configuration not stated) | 0.914
COc1ccc(CN2C[C@@H]3OCCN(CC4CCCO4)[C@@H]3C2)cc1 (some centres not stated) | 27.9
Cc1csc2ncnc(N3CCCC(Cn4cc(C(C)(C)O)nn4)C3)c12 (configuration not stated) | 48.5
CCOCCc1nc(-c2cnn3c(C)cc(C)nc23)no1 | 10.6
Cn1cc(C(=O)Nc2ccc3c(c2)CN(C(=O)C2CC2)CC3)nn1 | -7.25
Cc1cnn(C2CN(CC(=O)N(C)Cc3cccs3)C2)c1 | 52.2
COc1ccc(OC)c(C2CCN(C3CCOCC3)C2)c1 (configuration not stated) | -68.6
CN(Cc1ccc2c(c1)OCO2)C(=O)NCCc1cnn(C)c1 | 28.15
COc1cccc(CNCc2ccc(NC(=O)NC(C)C)cc2)c1 | 29.4
CC1CCc2nn(CCNC(=O)C3CCCC3)c(=O)cc2C1 (configuration not stated) | -28.1
Cc1nc(N2CCN3CCCCC3C2)nc2cc(S(C)(=O)=O)ccc12 (configuration not stated) | 20.6
